This is part of a sample that, as a whole, favours compounds with a hit. Of some 79,000 tested, about 15% had one in any assay. A number with no mark means an inactive call. Calls of active or inactive are those of the source. Rule as the data show it: active = growth inhibition above about 70%; inactive = the rest.
Tests used:
[1] = NCI Yeast Anticancer Drug Screen. Data for the rad50 strain (AID 155);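 also: 0% = growth of vehicle-only cultures of the same strain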; settings: S. cerevisiae rad50 strain growth inhibition; at 50.0 µM; hits give high values
Outline: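 Compounds were tested on a yeast strain with an engineered DNA damage repair alteration; the reported value is growth inhibition normalised to vehicle treatment.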

[2] = NCI Yeast Anticancer Drug Screen. Data for the mec2-1 strain (AID 157); settings: S. cerevisiae mec2-1 strain, at 50.0 µM, hits give high values
Outline: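 Mutant yeast (mec2-1) grown with compound; growth inhibition relative to vehicle control reported.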

[3] = NCI Yeast Anticancer Drug Screen. Data for the sgs1 mgt1 strain (AID 161);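 also: 0% = growth of cultures given vehicle only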; settings: S. cerevisiae sgs1 mgt1 strain, at 50.0 µM, hits give high values
Outline: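 Yeast cells carrying a defined DNA-repair defect were exposed to test compounds. Growth inhibition was measured relative to vehicle-treated controls.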

[4] = NCI Yeast Anticancer Drug Screen. Data for the cln2 rad14 strain (AID 165);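 also: 0% = growth equal to vehicle treated cultures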; settings: S. cerevisiae cln2 rad14 strain, at 50.0 µM, hits give high values
Outline: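 Readout is yeast growth inhibition versus vehicle-treated controls, using a strain with cln2 and rad14 alterations exposed to compound.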

[5] = NCI Yeast Anticancer Drug Screen. Data for the bub3 strain (AID 167); settings: S. cerevisiae bub3 mutant strain, at 50.0 µM, hits give high values
Outline: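 Growth of a checkpoint-deficient yeast mutant is measured after compound exposure. Values represent inhibition relative to vehicle.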

[6] = NCI Yeast Anticancer Drug Screen. Data for the mlh1 rad18 strain (AID 175); settings: S. cerevisiae mlh1 rad18 strain growth inhibition; at 50.0 µM; hits give high values
Outline: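 Genetically defined yeast (DNA repair-deficient) exposed to compounds; growth inhibition determined relative to vehicle.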

SMILES | growth inhibition [1] | growth inhibition [2] | growth inhibition [3] | growth inhibition [4] | growth inhibition [5] [%] | growth inhibition [6]
CCCS(=O)(=O)CCCCCCCCCCC(=O)O | -5.45% | -11.4% | -7.8% | -28.7% | -7.15 | -6.2%
Cc1cc2ccccc2n1S(=O)(=O)c1ccccc1 | 54% | 45.4% | 18.4% | 35% | 61 | 66.3%
Cc1cc(=O)[nH]c2cc(NN)ccc12 | 10.2% | -3.85% | 4.85% | -4.35% | -0.45 | 8.55%
CN(C)c1ccc(/C=N/NC(=S)Nc2cccc3cccnc23)cc1 | 18.6% | -3.05% | 1.4% | 20.3% | 20.6 | -2.8%
COC(=O)c1cc(C(c2cc(C)c(O)c(C(=O)OC)c2)c2cc(C)c(O)c(C(=O)OC)c2)cc(C)c1O | -6.9% | 10.6% | -4.4% | -6.2% | -0.3 | 3.9%
CCCC1(C)COC(=O)OC1 | 6% | 6.5% | 17.5% | 13.9% | 7.1 | 19.9%
C[C@@H]1S[C@H](c2c(F)cccc2Cl)n2c1nc1ccccc12 | 78.7% (active) | 82.7% (active) | 86.6% (active) | 82.2% (active) | 68.2 | 78.1% (active)
Cn1/c(=N\N=C2\C=C3CCCCC3(C)CC2)sc2ccccc21 (stereo unspecified) | 12.7% | 12.2% | 22.9% | 33.2% | -8.8 | 47.1%
N#CCCN(CCC#N)c1ccc(C(=O)NN)cc1 | -18.1% | -15.9% | -3.2% | 25.2% | -8.8 | -5.3%
COC(=O)c1ccc(C(=O)c2ccc(OC)cc2OC)cc1 | -0.1% | -4.05% | -0.85% | -58.8% | 4.15 | -17.4%
Cc1ccc([N+](=O)[O-])cc1NC(=O)C(=O)Cc1cc(=O)oc2cc(O)ccc12 | -4.85% | -22.9% | -28.3% | 23.9% | -16.1 | -6.25%
CSc1nsc(SC)c1C(N)=O | -0.25% | -17.6% | 15.3% | 12.5% | 16.2 | -0.85%
O=C1NC(N2CCCC(CO)C2)=N/C1=C\c1cccs1 (stereo unspecified) | 8.1% | -6.8% | -3.4% | 3.25% | -14.4 | -39.7%
CCc1cccc(C)c1NC(=O)CC1C(=O)Nc2ccccc2S1=O (stereo unspecified) | -6.1% | -0.9% | 13.2% | -63.7% | 9.85 | 27.4%
CCCCCCCCCCCC(=O)Nc1cc(Cl)c(OC)cc1OC | -17.4% | 6.75% | 13.9% | -32.8% | 7.1 | 48.4%
O=C(N/N=C/c1ccc(Br)cc1)N/N=C/c1ccc(Br)cc1 | -13.5% | -15.7% | -6.45% | 11.4% | -5.05 | -12.8%
CC1=CC(=O)C(=O)c2ccccc21 | -34.9% | -9.65% | -5.5% | 10.4% | -4.4 | -4.9%
COc1ccc(N=Cc2ccc(C=Nc3ccc(OC)cc3)cc2)cc1 | 23.2% | 2.25% | 21.3% | -0.95% | 20.1 | 19.9%
Cc1cc(C)c2c(=O)n(-c3ccc(Br)cc3)c(=S)n(-c3ccc(Br)cc3)c2n1 | 19.2% | 4.35% | -3.2% | 12.8% | -3.85 | 23.5%
CC(C)CC(NC(=O)CNC(=O)/C=C/c1ccco1)C(N)=O (stereo unspecified) | -16.9% | -29% | -9.2% | -11.2% | -10.1 | -18.5%
COc1ccc(OC(=O)Nc2ccc(OC)cc2Cl)cc1 | 3% | 5.75% | 7.05% | 12.6% | 24.7 | 7.7%
